Compounds with a hit are over-represented: about 12% of the library has one in this group of screens.
BAZ2B inh: inhibitors of human BAZ2B bromodomain | Q9UIF8 | AlphaScreen BAZ2B-H3K14Ac peptide displacement | Potency, µM (top dose mostly 114 µM), without a hit: top-dose activity change, negative = inhibition, actives largely listed as inhibitors | 4.4% of 360,000 active | AID 504333; further: on the % scale 0 is the no-effect control and ±100 the full control effect; nearly all actives have a fitted effect of over 60% in size
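In this displacement format the biotinylated H3(5-23) peptide acetylated at Lys14 serves as ligand at 50 nM, with BAZ2B at 50 nM in PBS pH 7.4 containing 0.01% Tween-20. Donor and acceptor beads are 10 ug/mL final.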
TDP1 block: blocks human tyrosyl-DNA phosphodiesterase 1. AID 485290. 0.28% of 350,000 active. Potency, µM (doses to about 130 µM), for inactives: at the top dose activity change, negative = inhibition, most hits filed as inhibitors. Q9NUW8. recombinant TDP1, AlphaScreen DNA substrate cleavage; further: on the % scale 0 is the no-effect control and ±100 the full control effect; nearly all actives have a fitted effect of over 40% in size
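E. coli-derived human Tdp1, 1 nM final. Cpd preinc 15 min RT; substrate 15 nM final, 5 min RT; AS bead mix 10 ug/ml final, 10 min RT. Signal loss = tyrosine-FITC cleavage. No-enzyme wells = max signal.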
Sfp inh: Sfp phosphopantetheinyl transferase inhibition | 3.5% of 310,000 active | Biochemical Sfp PPTase activity, qHTS | AID 1490 | Potency, µM, without a hit: largest response in the series, negative = inhibition, actives largely listed as inhibitors | Q9F4F7;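 further: the enzyme is Sfp with the accession as filed and its product quenches rhodamine fluorescence; 0% = enzyme reaction without inhibitor and -100% = no enzyme wells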
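With Hepes-Na pH 7.6 buffer containing 10 mM MgCl2, Sfp (15 nM) modified BHQ-2-YbbR (12.5 uM) using rhodamine-CoA (5 uM). Two reads 30 minutes apart at 525/598 nm yielded each well's rate.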
HP1b chromo inh: inhibitors of HP1-beta chromodomain binding to methylated histone tails; P83916; AlphaScreen HP1-beta / biotin-H3K9me3 peptide binding; Potency, µM (doses to about 114 µM), for inactives: top-dose activity change, negative = inhibition, most hits filed as inhibitors; 0.56% of 390,000 active; further: nearly all actives have a fitted effect of over 70% in size
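Compound inhibition of the preformed complex between 50 nM HP1-beta and 50 nM biotinylated H3K9me3 peptide was read by AlphaScreen. Buffer was PBS pH 7.4 with 0.01% Tween-20. Incubations ran 30 min at room temperature, with 10 ug/mL donor/acceptor beads.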
G9a inh: inhibitors of human histone lysine methyltransferase G9a; AID 504332; 8.8% of 350,000 active; Potency, µM (highest dose often 102 µM), for inactives: at the top dose activity, negative = inhibition, usual class: inhibitors; G9a H3K9 monomethylation, AlphaScreen, 2 h; Q96KQ7; further: on the % scale 0 is the no-effect control and ±100 the full control effect; nearly all actives have a fitted effect of over 75% in size
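AlphaScreen read-out: biotin-H3K9 peptide (500 nM) methylation by 20 nM enzyme with 20 uM SAM, 2 h at room temperature after 15 min compound preincubation; anti-monomethyl H3K9 antibody plus donor/acceptor beads, 10 min dark.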
JMJD2A Tudor: JMJD2A Tudor domain (human) inhibition | O75164 | AID 504339 | AlphaScreen JMJD2A-Tudor / H3K4me3 peptide binding | 4.4% of 390,000 active | Potency, µM (highest dose often 114 µM), for the others: top-dose activity change, negative = inhibition, hits mostly inhibitors; further: on the % scale 0 is the no-effect control and ±100 the full control effect; nearly all actives have a fitted effect of over 50% in size
Target sequence (O75164 whole entry, looked up, the tested form may be a part): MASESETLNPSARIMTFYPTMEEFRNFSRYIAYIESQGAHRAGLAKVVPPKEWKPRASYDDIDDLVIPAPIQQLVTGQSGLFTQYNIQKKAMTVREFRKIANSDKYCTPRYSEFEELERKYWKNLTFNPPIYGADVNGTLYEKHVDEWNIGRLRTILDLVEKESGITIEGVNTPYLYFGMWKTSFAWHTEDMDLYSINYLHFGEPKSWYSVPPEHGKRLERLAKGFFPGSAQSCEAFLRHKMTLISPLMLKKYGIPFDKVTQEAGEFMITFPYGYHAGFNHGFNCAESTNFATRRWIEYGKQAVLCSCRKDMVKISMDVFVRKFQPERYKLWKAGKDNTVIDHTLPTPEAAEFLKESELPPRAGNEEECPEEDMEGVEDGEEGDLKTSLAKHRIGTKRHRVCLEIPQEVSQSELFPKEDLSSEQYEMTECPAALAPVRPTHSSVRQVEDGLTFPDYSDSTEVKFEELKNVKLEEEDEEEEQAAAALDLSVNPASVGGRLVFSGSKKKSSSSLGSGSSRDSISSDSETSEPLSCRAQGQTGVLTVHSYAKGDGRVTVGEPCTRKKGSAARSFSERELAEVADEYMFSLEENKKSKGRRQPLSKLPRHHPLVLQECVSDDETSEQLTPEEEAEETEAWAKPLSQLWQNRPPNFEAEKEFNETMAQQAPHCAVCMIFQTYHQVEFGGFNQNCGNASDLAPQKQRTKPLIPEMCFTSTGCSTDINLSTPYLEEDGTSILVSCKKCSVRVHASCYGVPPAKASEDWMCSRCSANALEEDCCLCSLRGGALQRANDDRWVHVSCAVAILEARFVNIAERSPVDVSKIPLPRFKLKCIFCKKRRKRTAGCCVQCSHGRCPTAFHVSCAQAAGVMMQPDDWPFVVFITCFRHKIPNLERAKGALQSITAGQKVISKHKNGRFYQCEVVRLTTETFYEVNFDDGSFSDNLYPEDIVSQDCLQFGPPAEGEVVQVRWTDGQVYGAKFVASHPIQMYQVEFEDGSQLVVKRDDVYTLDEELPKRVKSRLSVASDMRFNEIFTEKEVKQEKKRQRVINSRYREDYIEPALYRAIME
Starred values were filed as active, the others as inactive; ? = inconclusive; . = not tested or not shown; [ ] = dose if it differs, or a comment. The call rests on the fitted dose curve; in most records, active means well fitted curve in the direction sought with a large enough effect; inconclusive means small, poorly fitted or top-dose-only effect, or another doubt; inactive means no such curve, though single readings can be large; an effect the other way counts as inactive or inconclusive. Potency means the concentration at half of the fitted maximal effect.

SMILES | BAZ2B inh | TDP1 block | Sfp inh | HP1b chromo inh | G9a inh | JMJD2A Tudor
Cc1ccc(C(=O)Nc2cccc(S(=O)(=O)N3CCCC3)c2)o1 | -0.8% | 3.5% | . | 12.6% | -4.3%[12.7 µM] | -27.6%
CCCc1nc2sc3c(SCC(=O)NCc4ccco4)ncnc3c2c2c1CCC2 | 28.2µM* | 20µM* | 50.1µM* | ? | 39.8µM* | 22.4µM*
COC(=O)c1cnc(N2CCOCC2)nc1C(F)(F)F | 1.7% | -4.1% | 5.4% | 20.7% | 0.2% | -4.2%
Cc1sc(-n2cccc2)c(C(=O)O)c1C | 50.1µM* | -12.1% | -5.6% | 27.7% | 0.6%[59 µM] | -35.6%
CC(=O)/C(=N\Nc1ccccc1Cl)Sc1nnc(-c2ccccc2)n1-c1ccccc1 | -33.4% | 7.9% | -20.8% | 50.8% | 8.91µM* | -29.0%
Cc1cccc(OCC(=O)Nc2ccc3oc(-c4ccccc4F)nc3c2)c1 | -20.7% | -10.9% | . | 32.2% | -9.9%[59 µM] | -14.9%
Cc1cc(NC(=O)c2ccco2)ccc1NC(=O)c1ccco1 | -10.8% | 0.0% | 14.0% | 36.9% | 4.2% | -11.0%
COc1cccc(C(=O)NC(=S)Nc2cccnc2)c1 | -3.8% | -4.1% | -26.8% | -5.8% | ? | ?
Cc1cc(NC(=O)CSc2nnc3c(C)cc4cc(C)c(C)cc4n23)no1 | 2.3% | 5.0% | 4.0% | 33.0% | 14.1% | -13.5%
O=C1C=C(N(CCO)Cc2ccccc2)c2ccccc2C1=O | ? | 0.0% | 2.0% | ? | 50.1µM* | -34.6%
CCOC(=O)Cc1csc(NC(=O)c2csc3c2CCCC3)n1 | 1.1% | 2.1% | -17.0% | 13.2% | 35.5µM* | 1.3%
CC(=O)c1cc2c(O)c(O)ccc2o1 | -30.4% | 1.0% | 56.2µM* | 15.5% | 3.98µM* | ?
COc1ccc(CCn2c(=S)[nH]c3ccc(N4CCOCC4)cc3c2=O)cc1OC | -25.9% | -2.5% | -11.9% | -20.6% | 17.8µM* | -5.1%
Cc1cc(N2CCOCC2)ccc1/C=C1\NC(=O)N(Cc2ccccc2)C1=O | -29.0% | 1.8% | 4.3% | 35.6% | 50.1µM* | -7.2%
COc1cc2oc(=O)c3c4c(cc5ccc(c1CCN(C)C)c2c53)OCO4 | . | 6.2% | -17.2% | . | . | .
CCc1ccc(NC2=CC(=O)C(=O)c3ccccc32)cc1 | 50.1µM* | . | . | ? | 4.2%[0.501 µM] | 44.7µM*
COc1cc(NC(=O)c2ccc(=O)[nH]n2)cc(OC)c1OC | 7.4% | . | 12.4% | 14.7% | -8.8% | -4.9%
COc1ccccc1C1C(C(=O)c2cc3ccccc3o2)=C(O)C(=O)N1CCN1CCOCC1 (stereo not drawn) | ? | 6.0% | -22.5% | 26.9% | 8.91µM* | 89.1µM*
O=C1CC2(CCN(C(=O)c3ccc(Br)cc3)CC2)Oc2ccccc21 | 12.0% | 0.6% | . | 10.7% | 8.7%[0.501 µM] | -16.6%
COc1ccc(N2CCN(C(=O)CCNC(=O)Cn3ccc4ccccc4c3=O)CC2)cc1 | . | 6.9% | 8.0% | 13.0% | ? | -19.6%
NC(=S)N/N=C\c1c2ccccc2cc2ccccc12 | -37.5% | 5.5% | -19.1% | -0.2% | 7.08µM* | -34.9%
c1ccc(CN2CCc3[nH]c4ccccc4c3C2)cc1 | . | . | . | -10.2% | . | ?
O=C(Nc1ccn(CCCNCC2CCCO2)c(=O)n1)OCc1ccccc1 (stereo not drawn) | . | . | . | 44.5% | . | -0.7%
COc1ccc(CC(=O)NCc2nnc(SCC(=O)c3ccc(OC)cc3)n2C)cc1 | -3.3% | -2.7% | 16.1% | 44.2% | -26.2% | -11.0%
CCN(CC)C(=O)C1CCCN(C/C=C/c2ccccc2[N+](=O)[O-])C1 (stereo not drawn) | ? | . | -9.4% | ? | 35.5µM* | 3.16µM*
Cc1cc(-c2ccccc2C(=O)O)on1 | 0.1% | -7.1% | -1.4% | 51.1% | 1.9%[59 µM] | -26.3%
Cc1cc(OCC(=O)NC(Cc2c[nH]c3ccccc23)C(=O)O)ccc1Cl (stereo not drawn) | -15.4% | . | . | 12.6% | 7.5%[59 µM] | -15.6%
O=C(/C=C/c1ccc(Cl)cc1)NC(=S)Nc1ccc(N2CCOCC2)c(Cl)c1 | 5.0% | -2.7% | ? | ? | 22.4µM* | ?

Bioassay records (PubChem BioAssay)
